The source made the active and inactive calls. Unless noted, no rule for the calls is given here.
What was measured:
[1] = test system: Wnt5a (protein binding on small-molecule microarray); experiment: small molecules binding Wnt5a protein – biophysical, small-molecule microarray, 635/667 nm fluorescence, primary screen (AID 1142); conditions: 635 nm fluorescence, higher = more signal;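 also: fluorescence read at 667 nm with signal to noise per printed feature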
[2] = ATP-based viability of Huh7 replicon cells – cell-based, CellTiter-Glo luminescence, basal, 48 h, cytotoxicity control for HCV replication inhibitor project, primary screen (AID 1143); conditions: higher = more signal, called active from +8 up or from −8 down;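 also: Huh7 hepatoma cells carrying a hepatitis C replication reporter with no stimulus; test concentration not given here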
[3] = Pseudomonas biofilm growth suppression – PAO1 strain, BacTiter-Glo luminescence, LB-PBS, primary screen (AID 1144); conditions: P. aeruginosa PAO1 biofilm, 12 h, higher = more signal
[4] = basal CRE-LacZ reporter activity in PC12 – cell-based, unstimulated, primary screen (AID 1145); conditions: no forskolin, luminescence, 4.5 h, higher = more signal, called active from +8 up or from −8 down
[5] = forskolin-driven CRE-LacZ activity in PC12 – cell-based, CRE-LacZ reporter, forskolin-stimulated, primary screen (AID 1146); conditions: luminescence, 4.5 h, higher = more signal, called active from +8 up or from −8 down;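 also: PC12 cells with 6xCRE LacZ reporter stimulated by forskolin 10 µM; beta-galactosidase reporter signal reflecting CREB driven transcription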
[6] = target: Streptavidin (Streptomyces avidinii) (UniProt P22629); experiment: compounds binding control protein streptavidin – biophysical, small-molecule microarray, 635/667 nm fluorescence, artefact control for SMM compound annotation, primary screen (AID 1147); conditions: higher = more signal;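 also: signal reflects streptavidin binding to arrayed compounds as a control protein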
[7] = probe aInhba binding on compound microarray – biochemical, small-molecule microarray, 635/667 nm fluorescence, primary screen (AID 1148); conditions: higher = more signal;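 also: score merges 667nm spot fluorescence with signal-to-noise for antibody binding to printed compounds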
[8] = target: Torsin-1A (Homo sapiens) (UniProt O14656); experiment: TOR1A wild-type binding on microarray – cell lysate, small-molecule microarray, lysate, 635/667 nm, primary screen (AID 1149); conditions: COS7 hTOR1A-WT lysate, 635 nm fluorescence, higher = more signal
[9] = target: Torsin-1A (Homo sapiens) (UniProt O14656); experiment: torsin A mutant lysate binding on microarrays – cell lysate, small-molecule microarray, COS7 lysate, 635/667 nm fluorescence, primary screen (AID 1150); conditions: COS7 hTOR1A mutant lysate, 635 nm fluorescence, higher = more signal;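 also: score pools 667 nm emission and signal to noise measuring lysate protein binding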
[10] = test system: Sonic hedgehog protein (Shh); experiment: Sonic hedgehog microarray binding compounds – biochemical, small-molecule microarray, 635/667 nm fluorescence, primary screen (AID 1151); conditions: 635 nm fluorescence, higher = more signal;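 also: Shh protein binding to compounds spotted on small-molecule microarray slides; score combines spot fluorescence intensity with signal-to-noise across triplicate slides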

Chain of Streptavidin (Streptomyces avidinii) (P22629 whole entry, looked up): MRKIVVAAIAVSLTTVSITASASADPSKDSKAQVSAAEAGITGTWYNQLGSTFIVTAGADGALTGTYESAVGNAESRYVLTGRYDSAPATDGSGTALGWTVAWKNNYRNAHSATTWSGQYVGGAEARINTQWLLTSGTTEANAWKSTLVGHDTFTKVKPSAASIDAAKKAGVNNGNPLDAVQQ
Chain of Torsin-1A (Homo sapiens) (O14656 whole entry, looked up): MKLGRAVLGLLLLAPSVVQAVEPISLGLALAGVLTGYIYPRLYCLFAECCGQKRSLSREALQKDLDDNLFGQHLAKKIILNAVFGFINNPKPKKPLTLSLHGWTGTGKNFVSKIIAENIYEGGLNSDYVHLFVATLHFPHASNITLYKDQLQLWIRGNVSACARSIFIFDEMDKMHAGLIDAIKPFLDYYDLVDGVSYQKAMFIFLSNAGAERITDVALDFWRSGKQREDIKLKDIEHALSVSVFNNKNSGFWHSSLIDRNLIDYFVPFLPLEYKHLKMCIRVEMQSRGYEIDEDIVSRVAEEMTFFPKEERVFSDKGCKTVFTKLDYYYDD

Structure (SMILES)	composite z-score [1]	z-score [2]	z-score [3]	z-score [4]	z-score [5]	composite z-score [6]	composite z-score [7]	composite z-score [8]	composite z-score [9]	composite z-score [10]
CN1C(=O)C2C=CC(C(O)c3ccc(F)cc3)N(N(c3ccccc3)c3ccccc3)C2C1=O (stereo not given)	-0.0512	0.319 (inactive)	-0.0417 (inactive)	-0.708 (inactive)	0.677 (inactive)	0.453	0.0047	-0.182	0.361	-0.647
C=C(/C(=C/C[C@H](OC(C)=O)c1ccc(OCCO)cc1)c1cc(C(=O)OC)ccc1OC)C(C)C	0.269	-2.4 (inactive)	-0.357 (inactive)	20.7 (active)	-0.509 (inactive)	1.17	0.0589	0.287	1.98	1.41
CCCC[C@H]1C[C@@H]1[C@@H]1N(P(=O)(c2ccccc2)c2ccccc2)C[C@@](O)(c2ccccc2)CC12CC2	-0.0443	-3.13 (inactive)	0.922 (inactive)	-0.185 (inactive)	1.18 (inactive)	1.15	0.108	-0.318	0.409	-1.02
C#CCNCc1ccccc1	-0.0766	-0.0359 (inactive)	1.16 (inactive)	-0.882 (inactive)	0.531 (inactive)	0.202	-0.134	0.335	0.442	0.442
COc1ccc([Si](C)(C)[C@H]2[C@H](CC(=O)N3CCC[C@H]3CO)O[C@@]3(C(=O)N(Cc4cccc(N5CCOC5=O)c4)c4ccccc43)[C@@H]2C)cc1	0.307	-5.09 (inactive)	0.621 (inactive)	0.395 (inactive)	-0.135 (inactive)	0.0063	-0.0468	0.716	0.58	1.99
CC(c1ccccc1)C(O)C1C=CC2C(=O)N(C)C(=O)C2N1NC(=O)OC(C)(C)C (stereo not given)	0.472	0.834 (inactive)	0.059 (inactive)	0.622 (inactive)	-0.434 (inactive)	2.15	0.19	0.516	1.13	-0.656
C=C(CCCC)/C(=C/C[C@H](OC(C)=O)c1ccc(OCCO)cc1)c1cnc2ccccc2c1	0.0824	-1.76 (inactive)	-0.829 (inactive)	2.59 (inactive)	1.08 (inactive)	0.535	-0.0087	1.27	0.671	1.8
[N-]=[N+]=NCc1ccccc1[C@@H]1OC(c2ccc(OCCCO)cc2)=N[C@]1(CCS(=O)(=O)c1ccccc1)C(=O)N1CCOCC1	0.477	-4.07 (inactive)	-0.344 (inactive)	1.59 (inactive)	-1.08 (inactive)	1.5	0.351	0.796	0.947	-0.149
COCCOC(=O)N1C(=O)[C@@]2(c3cc(C#CCCO)ccc31)[C@H](c1ccc(O)cc1)N1[C@H](c3ccccc3)[C@H](c3ccccc3)OC(=O)[C@H]1[C@@H]2C(=O)N1CCN(c2ncccn2)CC1	0.449	-1.97 (inactive)	-0.185 (inactive)	-0.459 (inactive)	0.648 (inactive)	0.842	1.62	0.852	0.606	1.53
C=CCNC(=O)[C@H]1[C@@H]2C(=O)O[C@@H](c3ccccc3)[C@@H](c3ccccc3)N2[C@@H](c2ccc(OCCO)cc2)[C@]12C(=O)Nc1ccc(C#CCC(C(=O)OC)C(=O)OC)cc12	0.256	-1.19 (inactive)	0.626 (inactive)	-0.728 (inactive)	0.323 (inactive)	1.17	0.0816	0.332	0.862	0.984
CC(=CC1CCCCC1)[C@@H](NC(=O)c1cccnc1)c1ccc(-c2ccccc2)cc1	-0.444	-2.65 (inactive)	0.477 (inactive)	1.34 (inactive)	1.24 (inactive)	0.0816	-0.0986	-0.77	-0.278	-0.683
COc1ccc(C(O)C2C=CC3C(=O)N(C)C(=O)C3N2NC(=O)OC(C)(C)C)c2ccccc12 (stereo not given)	0.364	-0.144 (inactive)	-0.0855 (inactive)	1.58 (inactive)	-0.0415 (inactive)	1.13	-0.137	0.177	0.644	-0.416
NC(=O)[C@@]1(Cc2ccccc2)N=C(c2ccc(OCCCO)cc2)O[C@H]1c1ccccc1	0.677	-1.51 (inactive)	-0.657 (inactive)	1.37 (inactive)	-0.382 (inactive)	0.924	0.196	1.07	0.601	-0.558
C=C(C)[C@@H]1CC=C(C(O)C2C=CC3C(=O)NC(=O)C3N2Nc2ccc(Cl)cc2Cl)CC1 (stereo not given in full)	0.287	-1.64 (inactive)	-0.995 (inactive)	0.815 (inactive)	-0.113 (inactive)	1.39	0.099	-0.0124	0.455	0.393
COc1ccc(CCNC(=O)[C@@]2(C)c3ccccc3C(=O)N(c3ccc(C)cn3)[C@H]2c2ccc(CO)cc2)cc1	-0.49	-0.998 (inactive)	-0.604 (inactive)	-0.0888 (inactive)	-0.371 (inactive)	-0.712	-0.183	-2.16	-1.44	-0.797
COc1ccc(NC(=O)O[C@H]2[C@H](OC(=O)c3cc4ccccc4[nH]3)[C@@H](OC(=O)c3cc4ccccc4[nH]3)[C@@H](OC)O[C@@H]2CO)cc1	0.147	-4.18 (inactive)	-1.65 (inactive)	1.84 (inactive)	-1.1 (inactive)	-0.342	-0.0044	-0.0863	0.291	0.593
O=C1C2C=CC(C(O)c3ccc(F)cc3)N(Nc3ccc([N+](=O)[O-])cc3)C2C(=O)N1c1ccccc1 (stereo not given)	0.241	-0.0129 (inactive)	-0.615 (inactive)	-0.415 (inactive)	0.15 (inactive)	1.39	0.0487	-0.232	0.187	-0.241
O=C1NC(=O)C2C1C=CC(C(O)C=Cc1ccc([N+](=O)[O-])cc1)N2Nc1ccc(Cl)cc1Cl (stereo not given)	0.28	0.099 (inactive)	-0.402 (inactive)	0.253 (inactive)	0.342 (inactive)	1.14	0.317	0.339	0.417	-0.08
C=CC[C@@]1(C(=O)N2CCCCC2)N=C(c2ccc(OCCCO)cc2)O[C@@H]1c1ccccc1CN=[N+]=[N-]	0.381	-4.96 (inactive)	-0.703 (inactive)	3.77 (inactive)	0.51 (inactive)	1.77	0.233	0.342	0.711	0.466
OB1C=CCC(CCc2ccccc2)O1 (stereo not given)	-0.248	-2.16 (inactive)	-1.35 (inactive)	0.672 (inactive)	-1.28 (inactive)	-0.492	-0.385	-0.459	-0.643	0.192
CCOC(=O)[C@H]1C/C=C/C[C@H](C(=O)OCC)C(=O)O[C@H]2[C@@H](OC)O[C@H](CO)[C@@H](OC(=O)c3ccc(Br)cc3)[C@@H]2OC1=O	0.168	-3.02 (inactive)	-0.79 (inactive)	0.342 (inactive)	-0.0314 (inactive)	-0.0923	0.0464	0.441	-0.15	0.473
O=C1[C@H]2C=C(I)[C@H](C[C@@H]2OCCCCO)[C@@]12CO2	-0.163	0.634 (inactive)	-0.0455 (inactive)	-0.235 (inactive)	1.6 (inactive)	-0.162	-0.025	0.953	0.625	0.745
COCC(=C=CC[C@H](O)c1cccc(OCCO)c1)CCO	0.461	0.15 (inactive)	-0.833 (inactive)	0.0281 (inactive)	0.324 (inactive)	-0.33	-0.12	-0.744	-0.434	1.81
COCCOC(=O)N1C(=O)[C@@]2(c3cc(C#CC4=CCCCC4)ccc31)[C@H](c1ccc(OCCO)cc1)N1[C@H](c3ccccc3)[C@H](c3ccccc3)OC(=O)[C@H]1[C@@H]2C(=O)N1CCc2cc(OC)c(OC)cc2C1	0.687	-0.496 (inactive)	-0.536 (inactive)	-0.258 (inactive)	-0.513 (inactive)	0.606	0.346	0.359	1.17	1.32
CN(C)CCCCNC(=O)[C@@H]1C[C@@H]2C(=O)N[C@@H](CCCCN)C(=O)N2[C@@H]1c1ccc(O)cc1	0.0291	-0.151 (inactive)	-0.0779 (inactive)	0.281 (inactive)	-0.773 (inactive)	0.98	-0.0403	0.584	0.435	1.23
CC(C)[Si](C#C[Si](C(C)C)(C(C)C)C(C)C)(O[C@H](C)c1cn(Cc2ccccc2)nn1)C(C)C	0.0406	-0.182 (inactive)	-0.324 (inactive)	-0.0848 (inactive)	-0.624 (inactive)	1.32	-0.0405	0.709	0.5	0.372
[N-]=[N+]=NCc1ccccc1[C@@H]1OC(c2ccc(OCCCO)cc2)=N[C@]1(CCS(=O)(=O)c1ccccc1)C(N)=O	1.2	-0.369 (inactive)	1.47 (inactive)	-0.128 (inactive)	-0.785 (inactive)	0.982	0.393	1.41	1.26	0.99
COc1ccc(-c2cc3c(c(Cc4ccccc4)n2)[Si](C(C)C)(C(C)C)OC3)cn1	-0.153	-1.03 (inactive)	0.2 (inactive)	-0.141 (inactive)	0.877 (inactive)	-0.32	-0.215	-0.0113	-0.729	-0.093
COCCCNC(=O)[C@@]1(CCS(=O)(=O)c2ccccc2)N=C(c2ccc(OCCCO)cc2)O[C@H]1c1ccccc1N=[N+]=[N-]	1.04	-5.54 (inactive)	-0.372 (inactive)	0.0451 (inactive)	-1.15 (inactive)	0.985	0.467	0.765	1.49	1.72

Source: PubChem BioAssay
